The values below come from PubChem BioAssay (NCI).

Compounds without any hit were thinned out: in the full panel of roughly 83,000, 20% have a hit.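 Cell lines were cultured in 96-well plates, exposed to a single compound concentration, and assessed for percent growth 48 hours later.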 Values without a mark were called inactive. Activity calls are given as the source filed them. How the source made its calls: active means growth percent below 10; inactive means the rest.

Test systems include NCI-H23 lung; NCI-H226 lung; NCI-H460 lung; NCI-H522 lung; A549/ATCC NSCLC; 786-0 renal; COLO 205 colon; DU-145 prostate; K-562 leukemia; MALME-3M melanoma; MDA-MB-231 breast; RXF 393 renal; SF-268 CNS; SF-295 CNS; SF-539 CNS; M14 melanoma; UACC-257 melanoma; NCI-H322M lung; HOP-62 NSCLC; HOP-92 NSCLC.
Holding throughout (test): NCI-60 one-dose screen, 48 h (100 = growth as untreated, 0 = no growth, -100 = all killed)
Holding throughout (settings): 10 µM

Consider `Cn1c2ccccc2c2c3[nH][nH]c(=O)c3c3c4ccccc4[nH]c3c21`, for which the growth in the assay on NCI-H23 lung is 19.2%; in the assay on NCI-H226 lung, 65.8%; with NCI-H460 lung, -28.2% (active); in the assay with NCI-H522 lung, 4.72% (active); in the assay with A549/ATCC NSCLC, 56.9%; in the assay with 786-0 renal it was 23%. Besides, the growth with COLO 205 colon is 59%; with DU-145 prostate, 10.5%; in the assay with K-562 leukemia, 32.3%; in the assay on MALME-3M melanoma, 92.3%; in the assay with MDA-MB-231 breast it was 19.8%; in the assay with RXF 393 renal, -36.7% (active). Further, the growth in the assay on SF-268 CNS is 25%; in the assay on SF-295 CNS, 81.3%; in the assay on SF-539 CNS, -20.8% (active); with M14 melanoma, 17.4%.

On to `Nc1ccccc1NC(=O)c1ccc(CCCC(=O)Nc2ccc(C3CC3N)cc2)cc1` (configuration not stated), for which the growth in the assay on NCI-H23 lung is 37.2%; with NCI-H226 lung, 27.5%; in the assay on NCI-H460 lung, 40.4%; in the assay on NCI-H522 lung, -34.4% (active); with A549/ATCC NSCLC, 34.8%; in the assay with 786-0 renal, 38.8%. In addition, the growth in the assay on COLO 205 colon is -5.7% (active); with DU-145 prostate it was 38.7%; with K-562 leukemia, 25.4%; in the assay on MALME-3M melanoma it was 21.7%; in the assay with MDA-MB-231 breast, 47.5%; in the assay with RXF 393 renal, 20.8%. The growth in the assay with SF-268 CNS was 32.6%; in the assay with SF-295 CNS it was 22.1%; in the assay on SF-539 CNS it was 30.9%; in the assay with M14 melanoma, 27%.

Take `Cc1c2c[n+](C(C)C)ccc2c(C)c2c1[nH]c1ccccc12`: the growth in the assay with NCI-H23 lung is 6.42% (active); in the assay with NCI-H226 lung it was 27.4%; with NCI-H460 lung it was 4.39% (active); in the assay with NCI-H522 lung it was 2.71% (active); with A549/ATCC NSCLC, 20.4%; in the assay on 786-0 renal, 27.7%. Besides, the growth in the assay with COLO 205 colon is -6.61% (active); in the assay on DU-145 prostate, 36.1%; in the assay with K-562 leukemia, 23.3%; in the assay on MALME-3M melanoma, -25.6% (active); in the assay on MDA-MB-231 breast, 35.3%; in the assay on RXF 393 renal, 60.3%. The growth is 15.3% in the assay on SF-268 CNS, 2.91% (active) in the assay on SF-295 CNS, 20.8% with SF-539 CNS and 30% with M14 melanoma.

Take `CN1C(C(=O)Nc2ccccn2)=C(O)c2sc(Cl)cc2S1(=O)=O`: the growth in the assay on NCI-H23 lung is 99.6%; with NCI-H226 lung it was 106%; with NCI-H460 lung, 99.9%; with A549/ATCC NSCLC, 99.9%; in the assay with 786-0 renal, 104%; in the assay with COLO 205 colon, 105%. For the same compound, the growth in the assay with DU-145 prostate was 106%; in the assay on MALME-3M melanoma, 102%; in the assay on MDA-MB-231 breast, 105%; in the assay on RXF 393 renal, 111%; in the assay with SF-268 CNS, 100%; with SF-295 CNS it was 94.8%. Further, the growth in the assay on SF-539 CNS was 117%; with UACC-257 melanoma, 100%; with M14 melanoma it was 108%.

On to `CCCN1CN2C(=O)N3CN(CCC)CN4C(=S)N(C1)C2C34` (configuration not stated), for which the growth with NCI-H23 lung was 100%; in the assay with NCI-H322M lung it was 87.6%; in the assay with HOP-62 NSCLC it was 84.7%; in the assay with NCI-H460 lung it was 112%; with HOP-92 NSCLC it was 101%; in the assay with NCI-H522 lung, 91.7%. For the same compound, the growth with A549/ATCC NSCLC was 102%; in the assay on 786-0 renal it was 93.2%; in the assay with COLO 205 colon, 114%; in the assay with DU-145 prostate, 101%; in the assay with K-562 leukemia, 105%; in the assay on MALME-3M melanoma, 112%. Moreover, the growth with MDA-MB-231 breast is 98.6%; in the assay on RXF 393 renal, 132%; with SF-268 CNS it was 97.3%; with SF-295 CNS, 94.2%; in the assay on SF-539 CNS it was 95.3%; in the assay on UACC-257 melanoma it was 92.9%. The growth in the assay on M14 melanoma was 94.5%.

In the case of `N#Cc1c(-c2ccc(Cl)cc2)cc(-c2cc(O)ccc2O)nc1N`, the growth was 11.2% in the assay with NCI-H23 lung; 94.8% in the assay with NCI-H226 lung; 5.46% (active) in the assay with NCI-H460 lung; -8.49% (active) in the assay on NCI-H522 lung; 40% in the assay on A549/ATCC NSCLC; -4.38% (active) in the assay on 786-0 renal. The growth is 97.5% in the assay with COLO 205 colon; 21.7% in the assay on DU-145 prostate; 29.1% in the assay on K-562 leukemia; 30.2% in the assay with MALME-3M melanoma; -5.89% (active) with MDA-MB-231 breast; 15.7% with RXF 393 renal. The growth is 31.9% in the assay on SF-268 CNS, 75.6% in the assay with SF-295 CNS, -1.42% (active) with SF-539 CNS and 2.5% (active) with M14 melanoma.

Consider `CC(C)[N+]1(C)C2CC[C@@H]1CC(OC(=O)C(CO)c1ccccc1)C2` (some centres not stated), for which the growth in the assay with NCI-H23 lung is 92%; in the assay with NCI-H226 lung, 103%; in the assay with NCI-H460 lung, 108%; with A549/ATCC NSCLC, 92.3%; in the assay with 786-0 renal, 103%; in the assay with COLO 205 colon it was 113%. Also, the growth with DU-145 prostate is 117%; in the assay with MALME-3M melanoma, 103%; in the assay on MDA-MB-231 breast, 98.8%; in the assay with RXF 393 renal, 120%; in the assay on UACC-257 melanoma it was 96.9%; in the assay on M14 melanoma, 110%.

For the compound `COc1cc2c3c(n([C@@H]4CCOC4)c(=O)c2cc1OC)-c1cc2c(cc1C3=O)OCO2`, the growth is 22.8% in the assay on NCI-H23 lung; 24.2% in the assay on NCI-H226 lung; 4.11% (active) with NCI-H460 lung; 17.5% in the assay on NCI-H522 lung; 30.4% in the assay on A549/ATCC NSCLC; 7.24% (active) in the assay with 786-0 renal. The growth is 38.8% in the assay on COLO 205 colon; 24.2% in the assay with DU-145 prostate; 55% in the assay with K-562 leukemia; 75.6% in the assay with MALME-3M melanoma; 91% with MDA-MB-231 breast; 52.4% in the assay with RXF 393 renal. In addition, the growth with SF-268 CNS is 35%; in the assay with SF-295 CNS, 1.17% (active); in the assay on SF-539 CNS, -3.51% (active); with M14 melanoma, 16.5%.

Consider `O=C1c2ccccc2-c2c1c1cccnc1c(=O)n2C[C@H](O)CO`, for which the growth with NCI-H23 lung is 56.6%; in the assay on NCI-H226 lung, 78.8%; in the assay with NCI-H460 lung, 14.6%; in the assay on NCI-H522 lung, 44.4%; in the assay with A549/ATCC NSCLC, 31.9%; in the assay on 786-0 renal, 55.2%. The growth with COLO 205 colon is 53.9%; with DU-145 prostate, 80.9%; in the assay on K-562 leukemia, 76.6%; in the assay with MALME-3M melanoma, 66.8%; with MDA-MB-231 breast, 75.7%; in the assay with RXF 393 renal, 91%. Also, the growth with SF-268 CNS was 75.3%; with SF-295 CNS, 50.3%; in the assay with SF-539 CNS it was 52%; with M14 melanoma, 75.4%.

On to `C[C@]12CCC3c4ccc(O)cc4C[C@@H](CCCCCCCCCS(=O)CCCC(F)(F)C(F)(F)F)C3C1CC[C@@H]2O` (some centres not stated), for which the growth in the assay on NCI-H23 lung is 84.8%; with NCI-H226 lung, 94.2%; in the assay on NCI-H460 lung it was 67.7%; in the assay on A549/ATCC NSCLC it was 67.9%; with 786-0 renal, 96.1%; with COLO 205 colon, 93.7%. Further, the growth in the assay on DU-145 prostate was 103%; with MALME-3M melanoma it was 103%; with MDA-MB-231 breast it was 79.5%; in the assay on RXF 393 renal, 87.5%; in the assay with SF-268 CNS, 97.1%; in the assay on SF-295 CNS it was 42.8%. Besides, the growth in the assay with SF-539 CNS is 86.4%; in the assay with UACC-257 melanoma, 91.5%; in the assay with M14 melanoma it was 100%.
